From PubChem BioAssay AID393 (SGCOxCompounds, 2006)
Active and inactive are the calls of the source. The rule behind the calls is not given here.

These compounds were tested against Serine/threonine-protein kinase pim-1 (Homo sapiens) (UniProt P11309) (assay: PIM1 kinase ligand binding by thermal shift, biophysical, human, melting temperature shift (AID 393)). Conditions: Thermal shift assay, at 10 µM, hits give high values; protein 2 µM, buffer 10 mM Na Citrate, pH 6.5, NaCl 150 mM unless noted.
Chain of Serine/threonine-protein kinase pim-1 (Homo sapiens) (P11309 whole entry, looked up): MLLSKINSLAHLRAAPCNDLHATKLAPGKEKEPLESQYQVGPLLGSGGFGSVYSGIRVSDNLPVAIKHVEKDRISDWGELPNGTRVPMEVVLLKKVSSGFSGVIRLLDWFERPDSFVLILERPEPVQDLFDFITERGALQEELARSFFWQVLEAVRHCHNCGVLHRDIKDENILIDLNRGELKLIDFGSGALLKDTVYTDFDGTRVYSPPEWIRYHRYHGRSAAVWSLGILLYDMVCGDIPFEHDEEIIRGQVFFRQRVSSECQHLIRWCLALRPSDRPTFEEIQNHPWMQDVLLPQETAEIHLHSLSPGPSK

Row | Structure (SMILES) | Tm shift
1 | O=C1NC(=O)c2c1c1c3ccccc3n3c1c1c2c2ccccc2n1[C@@H]1CCC3O1 | 12.7 Celsius [protein 2 µM, buffer 10 mM PIPES, pH 6.5, NaCl 150 mM] (active)
2 | N#C/C(=C1\Nc2ccccc2S1)c1ccnc(NCCc2cccnc2)n1 | 10.3 Celsius (active)
3 | CCn1cnc2c(Nc3cccc(Cl)c3)nc(N[C@@H]3CCCC[C@@H]3N)nc21 | 5.8 Celsius (active)
4 | O=C1Nc2ccccc2/C1=C\c1cnc[nH]1 | 3.92 Celsius [protein 3 µM, buffer 10 mM HEPES] (active)
5 | Cc1c2ccncc2c(C)c2c1[nH]c1ccccc12 | 8.6 Celsius (active)
